Results as given in ChEMBL document CHEMBL3988442, “University of Dundee, Small-Polar-MMV Screening Library” (2021).

Molecular target: AMP-activated protein kinase, AMPK (Homo sapiens) (UniProt P54646+O43741+P54619+Q9UGJ0+Q9Y478+Q13131+Q9UGI9)
Test: AMP-dependent Kinase enzyme assay. An in vitro enzyme assay that detects ADP turnover that is directly proportional to AMPK activity. This uses naive AMPK that is activated during the assay with MK-8722
Type: functional
Parameters: scale not given: direction of the effect not stated beside the values
Details: 30 µM

SMILES	Percent Effect [%]
CCCN(CCC)C(=O)c1cnn(C)c1C	3.84
CC(c1ccncn1)N(C)S(=O)(=O)NCc1ccccc1 (centres undefined)	-13.5
Cc1ccsc1C(CNC(=O)c1cc(=O)c2ccccc2[nH]1)N(C)C (centres undefined)	13.7
CCC(CNC(=O)CCn1cncn1)N1CCc2ccccc2C1 (centres undefined)	1.86
COCCN(C)C[C@@H]1CN(Cc2ccnc3ccccc23)C[C@@H]1CO	-4.2
Cc1c(C(=O)NC2CCCC2)nnn1-c1ccccc1	-3.83
CN(CCc1cccs1)CCc1nccs1	-4.34
COc1ccccc1Oc1ncccc1CNC(=O)C1COC(=O)N1 (centres undefined)	-13.1
CCN(CC)C(=O)CN1CCCC1C(=O)N(C)C (centres undefined)	-2.41
N#CCCN(CCC#N)C(=O)c1cccc(N2CCNC2=O)c1	-2.85
CCS(=O)(=O)N1CCCN(CCCOC)CC1	19
COc1ccc(C2CCN(CCCC#N)CC2)cc1	3.86
COc1ccccc1NC(=O)CCNC(=O)c1ccoc1	-6.87
CN(CCc1ccccn1)C(=O)c1cccs1	6.23
COCC(O)CNC(=O)c1cc(COc2ccc3c(c2)CCCC3)on1 (centres undefined)	-0.134
CNC(=O)CCOC(=O)c1cccc(-n2cccn2)c1	7.17
CN1CCCN(c2ccc(F)cc2CNC(=O)c2ccsc2)CC1	5.4
Cc1cc(S(=O)(=O)N(CCO)C2CC2)ccc1F	0.797
CC(C)(C)c1ccc(-n2ncc3c2CCCC3N)cc1 (centres undefined)	5.4
Cc1nccn1CCCN1CCCC(c2nccn2C)C1 (centres undefined)	-14.7

SMILES	Percent Effect [%]
CCCC1COCCN1Cc1ccc(C(=O)O)cc1 (centres undefined)	-3.74
CSCC(=O)N(C)Cc1noc(-c2ccccc2)n1	6.32
CCn1nc(C)c(C(C)Nc2cc(C3CCNCC3)nc(C)n2)c1C (centres undefined)	0.304
CCc1cc(NCCCc2nc(C)no2)nc(-c2ccncc2)n1	-1.39
Cc1sc(C(=O)NS(C)(=O)=O)cc1-c1ccc(F)cc1	-4.08
O=C1NCCN(Cc2ccccc2)C1CC(=O)N1CCc2n[nH]cc2C1 (centres undefined)	-20.4
O=C(Cn1ccc2ncccc2c1=O)N1CCCCC1	-2.48
O=C(c1cnc2ccccn12)N1CCCC(c2ccn[nH]2)C1 (centres undefined)	7.56
CC1CCC(O)(CSc2nnnn2C)CC1 (centres undefined)	3.45
NC(=O)C1CCCN(Cc2ccc(C(=O)Nc3cnns3)cc2)C1 (centres undefined)	5.32
CC(C)CNC(=O)c1sccc1-n1cnnn1	10.8
Cc1ccc2occ(CN3CCN(c4ncccn4)CC3)c(=O)c2c1	-1.29
COCCNc1ccc(CC2CCCN(c3ncccn3)C2)nn1 (centres undefined)	6.13
CCCN(CC(F)(F)F)S(=O)(=O)c1cc(C(N)=O)n(C)c1	-4.23
CN(C)Cc1cn(-c2ccccc2C(=O)NCCC2CCCN2C)cn1 (centres undefined)	-16.8
NC(=O)COc1ccc(CN2CC[C@@]3(O)CCCC[C@H]3C2)cc1Cl	3.71
CCC(C(=O)NCCc1coc(-c2ccc(C)cc2)n1)N(C)C (centres undefined)	6.54
Cc1cc(N2Cc3cnn(CCO)c3C2)nc(-c2ccccc2O)n1	28.4
CCC(c1ccc(F)cc1F)S(=O)(=O)CCO (centres undefined)	-2.09
